Percent Effect data for 37 compounds are collected here from ChEMBL document CHEMBL3988442, “University of Dundee, Small-Polar-MMV Screening Library” (2021).

In experiment [1] the target is T1, Aspartate--tRNA(Asp/Asn) ligase (Mycobacterium tuberculosis (strain ATCC 25618 / H37Rv)) (UniProt P9WFW3). Also: in the data most compounds retested in dose-response had high values.
T1 sequence (whole entry): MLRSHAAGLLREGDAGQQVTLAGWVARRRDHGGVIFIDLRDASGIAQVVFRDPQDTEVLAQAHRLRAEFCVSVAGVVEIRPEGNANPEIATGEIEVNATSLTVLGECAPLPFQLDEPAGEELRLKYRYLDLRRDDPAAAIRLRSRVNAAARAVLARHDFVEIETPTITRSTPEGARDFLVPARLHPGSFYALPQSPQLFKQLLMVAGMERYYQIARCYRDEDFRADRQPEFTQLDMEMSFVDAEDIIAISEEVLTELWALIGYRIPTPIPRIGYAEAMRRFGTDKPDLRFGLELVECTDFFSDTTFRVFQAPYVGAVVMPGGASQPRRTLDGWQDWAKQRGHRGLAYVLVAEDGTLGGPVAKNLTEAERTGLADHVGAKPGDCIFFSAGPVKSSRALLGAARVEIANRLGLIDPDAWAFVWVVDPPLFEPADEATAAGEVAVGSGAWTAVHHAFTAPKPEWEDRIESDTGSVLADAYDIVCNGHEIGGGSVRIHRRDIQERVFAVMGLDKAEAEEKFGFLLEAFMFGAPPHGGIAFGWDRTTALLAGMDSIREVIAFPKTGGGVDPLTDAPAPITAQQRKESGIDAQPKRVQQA
In words: Assay for Asp RNA synthetase-1 from Mycobacterium tuberculosis. It is filed as functional. More on the design: scale not given: direction of the effect not stated beside the values. The settings on record: 30 µM.

The target of experiment [2] is Shiga toxin 2 (Escherichia coli O157:H7) (UniProt P09385+P09386). Kind of experiment: E. coli 0.157:H7 Shiga Toxin SOP - stx2 screening assay. In kind it is functional. The conditions noted are these: 30 µM. Further details: scale not given: direction of the effect not stated beside the values.

For `O=C(c1cccnc1)N1CCc2ncnc(C3CCOC3)c2CC1` (centres undefined), the Percent Effect in experiment [1] is -5.37%; in experiment [2], -9.92%.

Consider `COCc1nc(C(=O)N2CCCC2c2c(C)nn(C)c2C)cs1` (centres undefined), for which the Percent Effect in experiment [1] was -5.87%; in experiment [2], -13.6%.

Turning to `Cc1cc(C)cc(NS(=O)(=O)c2cc3c(c(C(=O)O)c2)OCCO3)c1`, the results for the Percent Effect in experiment [1] and in experiment [2] were 3.19% and -24.3%, respectively.

In the case of `CC(C)c1nccn1C1CCCN(C(=O)c2cccc3c2OCO3)C1` (centres undefined), the Percent Effect in experiment [1] is 0.582%; in experiment [2], -1.21%.

`CCCNC(=O)c1cc2c(nc1O)CCC(C)C2` (centres undefined): the Percent Effect in experiment [1] is -2.53%; in experiment [2], -21.4%.

For the compound `COCCc1noc(CN2CCCC2c2c(C)nn(C)c2C)n1` (centres undefined), the Percent Effect in experiment [1] is -7.13%; in experiment [2], 10.3%.

As to `CN(C)C(=O)CS(=O)(=O)Cc1cc(Cl)c2c(c1)OCO2`, the Percent Effect was 0.927% in experiment [1] and 25.6% in experiment [2].

As to `CC(C)c1ncc2c(n1)CN(Cc1cccc(C#N)c1)CC2`, the values for the Percent Effect in experiment [1] and in experiment [2] were 0.9% and -1.08%, respectively.

With `Cc1cc(C)nc(Nc2cccc(C3CCCN(C)C3)n2)n1` (centres undefined), the Percent Effect was -3.29% in experiment [1] and 1.38% in experiment [2].

Turning to `CN(CCc1ccccc1)Cc1cc(C(=O)N2CCN(C)C(=O)C2)no1`, the Percent Effect is -2.28% in experiment [1] and -18.1% in experiment [2].

On to `CCc1nnc2n1CCN(C(=O)c1csc(-c3cnn(C)c3)n1)C2`, for which the Percent Effect was 0.836% in experiment [1] and -15.8% in experiment [2].

For `Cn1cc(CNCC2Cn3nnc(-c4ccccc4)c3CO2)cn1` (centres undefined), the figures for the Percent Effect in experiment [1] and in experiment [2] were 5.57% and -42.7%, respectively.

In the case of `CNc1cc(CNC(=O)c2ccccn2)nc(-c2ccncc2)n1`, the Percent Effect in experiment [1] is -1.21%; in experiment [2] it was 5.89%.

With `COc1ccc(CN2CCC[C@@H]3CN(C(=O)c4ccco4)C[C@@H]32)cc1`, the Percent Effect in experiment [1] is 5.87%; in experiment [2], 0.332%.

For the compound `COc1ccc(CCC(=O)NC2CCC(O)CC2)cc1OC` (centres undefined), the Percent Effect was -2.67% in experiment [1] and 33% in experiment [2].

On to `Cc1cnc(N2CC3(CCN(C(=O)c4ccoc4)C3)C2)nc1`, for which the Percent Effect in experiment [1] was 0.713%; in experiment [2], -36.5%.

With `COCc1ccccc1C(=O)NCCCN1CCCC1C(=O)N(C)C` (centres undefined), the Percent Effect was 5.84% in experiment [1] and -26.7% in experiment [2].

Take `CNC(=O)c1cc2c(nc1NC(C)C)CCN(C(=O)NC(C)C)CC2`: the values for the Percent Effect in experiment [1] and in experiment [2] were -2.07% and 0.412%, respectively.

As to `CN(C)C(=O)N1CCN(CCn2nc3ccccn3c2=O)CC1`, the Percent Effect is -3.02% in experiment [1] and -19.4% in experiment [2].

As for `COc1ccc(CNC(=O)NCC2CCOC2)c(C(F)(F)F)c1` (centres undefined), the Percent Effect was -4.04% in experiment [1] and -3.72% in experiment [2].

As to `COc1ccc(C2CCCN2C(=O)c2cc3c([nH]c2=O)CCC3)cc1` (centres undefined), the figures for the Percent Effect in experiment [1] and in experiment [2] were 3.11% and -10%, respectively.

`Cc1cnn(CC2CCCCN2Cc2cc(C)on2)c1` (centres undefined): the Percent Effect in experiment [1] was -5.5%; in experiment [2] it was -7.45%.

As for `O=C(Nc1nccs1)N(CCO)Cc1ccsc1`, the values for the Percent Effect in experiment [1] and in experiment [2] were -2.48% and -3.95%, respectively.

Regarding `Cc1ccc(NC(=O)C2=CN=S=N2)cc1`, the Percent Effect in experiment [1] is -2.07%; in experiment [2], -19.2%.

For the compound `Cc1cncc(C2CCCN(Cc3cccn3C)C2)n1` (centres undefined), the values for the Percent Effect in experiment [1] and in experiment [2] were 0.162% and 10.2%, respectively.

Consider `c1ccc2oc(N3CCCCC3Cn3cncn3)nc2c1` (centres undefined), for which the Percent Effect in experiment [1] was -2.88%; in experiment [2] it was -18.7%.

Take `CC(OCC1CC1)C(=O)N1CCCN(c2ncccc2C#N)CC1` (centres undefined): the Percent Effect was 2.42% in experiment [1] and 27.5% in experiment [2].

`Cc1nn(C)cc1-c1cc(C(F)(F)F)c2c(C)nn(CC(=O)O)c2n1`: the Percent Effect was 4.84% in experiment [1] and 34.1% in experiment [2].

On to `c1ccc(-n2ncc(CNC3CCc4ncnn4C3)n2)cc1` (centres undefined), for which the Percent Effect in experiment [1] was 1.39%; in experiment [2], -16.9%.

Regarding `CCc1cnc2c(c1Nc1ccncc1)c(=O)n(C)c(=O)n2C`, the figures for the Percent Effect in experiment [1] and in experiment [2] were 0.918% and -8.05%, respectively.

For `NC(=O)C1CN(Cc2c[nH]cn2)CCN(C2CCOCC2)C1` (centres undefined), the Percent Effect was -0.938% in experiment [1] and -0.548% in experiment [2].

Regarding `CN(Cc1ccccc1F)C(=O)CS(=O)(=O)Cc1ccc(Cl)c(Cl)c1`, the Percent Effect in experiment [1] worked out at 2.16%; in experiment [2], 37%.

For the compound `Cc1ccc(NC(=O)N2C[C@H]3CC[C@@H]2CN(Cc2cscn2)C3)cc1`, the Percent Effect in experiment [1] was -2.57%; in experiment [2], 8.71%.

Regarding `Cc1ccc(N2CCC3(CC2)CC(OCC(=O)N(C)C)CO3)nn1` (centres undefined), the Percent Effect was -2.52% in experiment [1] and -23.3% in experiment [2].

For `O=C1CC(NCc2ccncc2)CN1Cc1cccc(F)c1` (centres undefined), the Percent Effect was 2.73% in experiment [1] and -1.08% in experiment [2].

Turning to `Cc1cccc(C(=O)N2CCCCC2c2ccc(CN(C)C)cc2)n1` (centres undefined), the results for the Percent Effect in experiment [1] and in experiment [2] were -2.28% and 13.7%, respectively.

Turning to `CC(=O)Nc1nc(C(=O)Nc2ccc(N3CCCCC3)nc2)cs1`, the Percent Effect in experiment [1] is 1.12%; in experiment [2] it was -46.3%.
